# Measured values published in PubChem BioAssay AID743311 (Broad Institute, 2014).
# Measured potencies and affinities stand elsewhere. Active and inactive are the calls of the source. How the calls were made is not given here.
# Assay: HepG2 cell cytotoxicity, dose response, cytotoxicity control, plate reader, dry powder, set 6 (AID 743311)
row,SMILES,outcome
1,Fc1cccc2c1[nH]c(=S)n2CCOc1ccccc1,inactive
2,Cc1ccc(OCCn2cnc3ccccc32)c(C)c1,inactive
3,Cc1ccc(C(C)C)c(OCCn2c(=O)[nH]c3ccccc32)c1,inactive
4,Clc1ccc(OCCn2cnc3ccccc32)cc1,inactive
5,CSc1nc2ccccc2n1CCOc1ccccc1,inactive
6,Clc1ccc(OCCn2cnc3ccccc32)c(Cl)c1,inactive
7,Cc1cccc(OCCn2c(=S)[nH]c3ccccc32)c1,inactive
8,CCc1nc2ccccc2n1CCOc1ccccc1,inactive
9,Cc1ccc2c(c1)[nH]c(=S)n2CCOc1ccccc1,inactive
10,Cc1ccc(OCCn2cnc3ccccc32)c(C(C)C)c1,inactive
11,FC(F)(F)c1cccc(OCCn2cnc3ccccc32)c1,inactive
12,Cc1ccc(C(C)C)c(OCCn2c(=S)[nH]c3ccccc32)c1,inactive
13,COCc1nc2ccccc2n1CCOc1ccc(C(C)(C)C)cc1,inactive
14,CC(C)c1ccccc1NCCn1c(=S)[nH]c2ccccc21,inactive
15,CS(=O)(=O)c1ccc(OCCn2cnc3ccccc32)cc1,inactive
16,CSc1nc2ccccc2n1CCOc1cc(C)ccc1C(C)C,inactive
17,COc1ccccc1OCCn1c(SC)nc2ccccc21,inactive
18,Cc1ccc(OCCn2cnc3cc(C)c(C)cc32)cc1,inactive
19,CCCc1nc2ccccc2n1CCOc1ccccc1,inactive
20,CC(C)Oc1cccc(OCCn2cnc3ccccc32)c1,inactive
